For 90 compounds, activation results are on record in PubChem BioAssay AID624414 (National Center for Advancing Translational Sciences (NCATS), 2012).

In all, about 410,000 compounds went through this assay and about 480 (0.12%) were called active. Cut-off read from the data, not from the text of the source: active = activation above about 50%; inconclusive = mostly about 30% to 49%; inactive = weaker than that. Shown is part of a subset that was picked to be rich in actives.

Sequence of Mucolipin-1 (Homo sapiens) (Q9GZU1 whole entry, looked up, the tested form may be a part): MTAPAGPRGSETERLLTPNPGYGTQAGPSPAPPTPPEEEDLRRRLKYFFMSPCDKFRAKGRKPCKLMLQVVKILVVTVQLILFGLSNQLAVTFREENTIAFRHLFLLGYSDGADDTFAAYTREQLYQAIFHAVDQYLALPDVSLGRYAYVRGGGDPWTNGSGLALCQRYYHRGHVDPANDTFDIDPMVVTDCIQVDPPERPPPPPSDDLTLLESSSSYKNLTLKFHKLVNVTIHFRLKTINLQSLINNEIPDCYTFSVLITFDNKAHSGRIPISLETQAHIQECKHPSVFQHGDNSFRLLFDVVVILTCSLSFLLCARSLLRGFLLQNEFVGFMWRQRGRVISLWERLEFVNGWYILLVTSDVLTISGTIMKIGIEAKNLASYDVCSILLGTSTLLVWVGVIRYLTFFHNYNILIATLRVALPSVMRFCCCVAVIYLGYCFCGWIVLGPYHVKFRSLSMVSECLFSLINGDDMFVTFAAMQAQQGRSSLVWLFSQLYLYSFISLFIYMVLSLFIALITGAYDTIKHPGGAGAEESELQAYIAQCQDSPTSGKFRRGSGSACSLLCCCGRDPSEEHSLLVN

The target in this assay is Mucolipin-1 (Homo sapiens) (UniProt Q9GZU1). Nature of the assay: qHTS for Agonists of the Human Mucolipin Transient Receptor Potential 1 (TRPML1). Note: 0% is about no effect. Particulars: TRPML1-expressing cells, Ca2+ dye fluorescence, FDSS; active compounds read high. The source says:
Mutations of human Mucolipin transient receptor potential 1 (TRPML1) cause type IV mucolipidosis (ML4), a devastating neurodegenerative disease in young children. […] Currently, there is no treatment for ML4. […] Under physiological conditions, TRPMLs regulate membrane trafficking by transducing information about PI(3,5)P2 levels into changes in juxtaorganellar Ca2+, thereby triggering membrane fusion/fission events in the late endocytic pathways (endolysosomal trafficking). In addition, TRPML1 mediates release of Fe2+ from late endosomes and lysosomes, which is essential for cellular iron metabolism. Thus, impaired ion (Ca2+ and Fe2+) homeostasis underlies lysosomal dysfunction and ML4 phenotypes. In ML4 cells, the problem is twofold. First, defective Ca2+-dependent membrane trafficking due to TRPML1-deficiency causes accumulation of lipids and other bio-materials in the lysosome. The second strike comes from the lysosomal iron overload (due to impairment of TRPML1's Fe2+ conductivity), which converts the accumulated materials into the nondegradable (resistant to lysosomal degradation) lipofuscin (also called aging pigment) in the lysosome. Lipofuscin accumulation dramatically compromises the functions of lysosomes.
Niemann-Pick type C (NPC) disease is another lysosome storage disease (LSD) with severe neurodegeneration during the childhood. Currently, there is no cure for NPC. […] Thus, TRPML1 is likely to be an essential regulator of lysosome ion homeostasis. We specifically hypothesize that stimulating TRPML1's Fe2+/Ca2+ channel activity in the lysosome using synthetic agonists can alleviate neurodegeneration associated with ML4 or NPC.
To this end, a high throughput screen was developed in a miniaturized format to screen against the Molecular Libraries Small Molecule Repository (MLSMR) to find small molecules that act either as inhibitors or agonist against the TRPML1 channel.
NIH Chemical Genomics Center [NCGC]
NIH Molecular Libraries Probe Centers Network [MLPCN]
Assay Submitter (PI): Haoxing Xu, University of Michigan Ann Arbor
TRPML1-DL cells are dissociated from flasks, counted and, brought up to a density of 500,000 cells per mL of media containing a 1X Tet inducer. Using a Multidrop Combi, 3uL of this cell solution is dispensed to each well of a 1536 TC treated, black, clear bottom hi base plate for a final cell density of 1,500 cells per well. The assay plates are incubated overnight (approximately 16 hours) at 37 degrees C and 5% CO2. Using a Multidrop Combi, 2uL of ABD Ca8 no wash dye plus quencher is added to each well. The assay plates incubate at room temperature in the dark for 45-90 minutes. The assay plate is read on the FDSS using the following protocol: 10 second baseline read, 23nL of compounds and controls are added using 1536 pintool, agonist read for 110 seconds, 1 uL EC80 addition (4uM final 54-4 diluted in media), antagonist read for 110 seconds.
(Quantitative high-throughput screening tests each substance at several concentrations.)
`CCOc1ccccc1N(CC)C(=O)c1cc2ccc3cccnc3c2[nH]1`: the activation is 1.16% (inactive). `SCc1nc2ccc(Cl)cc2[nH]1`: the activation is -0.507% (inactive). For `Cc1ccc(NC(=O)c2ccc(CN3CC(=O)N4CCCCC4C3=O)cc2)c(Cl)c1` (stereo not given), the activation was 2.76% (inactive). As to `O=C(NC1CC(=O)N(c2ccc(F)cc2)C1)c1cccs1` (stereo not given), the activation was -0.226% (inactive). For the compound `CC(C)(C)c1ccc(C(=O)C[n+]2cccc3cc(Cl)ccc32)cc1`, the activation is 0.444% (inactive).

On to `Cc1nn(CC(=O)O)c(=O)c2cc3cc(F)ccc3n12`, for which the activation is -0.613% (inactive). On to `CCOC1=C2CN(S(=O)(=O)c3ccc(C)cc3)[C@H](c3cccs3)C[C@H]2[C@H]2C(=O)N(c3ccccc3)C(=O)[C@H]2C1`, for which the activation was 64.2% (active).

On to `N#Cc1ccc[n+](CC(=O)c2ccc(F)cc2)c1`, for which the activation was 1.03% (inactive). For `CCOC1=C2[C@H]([C@H]3C(=O)N(c4ccccc4)C(=O)[C@H]3C1)[C@@H](c1ccccc1)N(S(=O)(=O)c1ccc(C)cc1)[C@H]2c1ccccc1`, the activation is -0.217% (inactive). Consider `CCN(CC)CCCC(C)n1c2nc(=O)[nH]c(=O)c-2nc2cc(Cl)ccc21` (stereo not given), for which the activation is 82.9% (active). Consider `Cc1ccccc1NC(=O)Cn1c(=O)n(CC2CCC(C(=O)NCCc3ccccc3)CC2)c(=O)c2ccccc21` (stereo not given), for which the activation is 0.124% (inactive).

As for `CCCN(CCC)c1nc2c(C)cccn2c(=O)c1/C=C1/SC(=S)N(Cc2ccco2)C1=O`, the activation was 17.6% (inactive). Turning to `Cc1cccc(-n2ncc(C(=O)N3CCC(C)CC3)c2C2CCN(C(=O)OC(C)(C)C)CC2)c1`, the activation is 0.455% (inactive). Consider `CC(=O)Nc1ccc(S(=O)(=O)N2N=NC3C2C2CC4C3(CN(C(=O)OC(C)(C)C)S4(=O)=O)O2)cc1` (stereo not given), for which the activation was 0.118% (inactive). For the compound `O=C(COc1ccccc1C(=O)Nc1ccccc1)Nc1cccc(F)c1`, the activation was -0.0642% (inactive). Turning to `O=C1CC(c2ccccc2)CC2=C1C(c1ccco1)n1nc(C(F)(F)F)nc1N2` (stereo not given), the activation was -1.28% (inactive). With `COc1ccc(C(=O)Nc2nonc2-c2ccc(OC)c(OC)c2)cc1Cl`, the activation was 2.17% (inactive). As to `O=C(c1ccc2c(c1)N(Cc1ccccc1)C(=O)c1ccccc1S2(=O)=O)N1CCC(Cc2ccccc2)CC1`, the activation was 0.0562% (inactive). The result for `CC(C)OCCCn1c(SCC(=O)c2ccccc2)nc2c(sc3ccccc32)c1=O` reads 0.121% (inactive); that for `CC(C)(C)OC(=O)N(Cc1ccco1)S(=O)(=O)c1ccccc1Br`, 0.62% (inactive); that for `O=C(c1cnn2c1NC(=C1CC1)C=C2C(F)F)N1CCc2ccccc2C1`, -0.995% (inactive). The result for `CN(C)c1ccc(/C=N\Nc2ccc([N+](=O)[O-])cc2[N+](=O)[O-])cc1Cl` reads -0.0634% (inactive); that for `COc1ccc(-c2nc(=N)sn2-c2ccccc2)cc1`, 12.5% (inactive); that for `CN(C)c1ccc(/C=C/C=C/c2ccnc3ccccc23)cc1`, 52.7% (active). The same measure for `Cc1cccc(CN2Cc3cccc4c3[C@H](C=CC4)CC2=S)c1`: -0.678% (inactive); for `O=C(c1ccc2c(c1)N(Cc1ccccc1F)C(=O)c1ccccc1S2(=O)=O)N1CCOCC1`: -0.566% (inactive); for `Cc1cccc(NC(=O)COC(=O)c2ccccc2OCc2cccc(Br)c2)c1`: -0.0809% (inactive). For the compound `Oc1ccccc1CN1CCN(C(c2ccccc2)c2ccccc2)CC1`, the activation was 84.3% (active). Turning to `COc1cccc(-c2nnc3n(CCc4ccccc4)c(=O)c4ccccc4n23)c1O`, the activation is 1.15% (inactive). The result for `Nc1ncnc2nnsc12` reads 0.38% (inactive); that for `Cc1cccc(-n2c(=O)c3c(c4cc(C)ccc4n3C)n(CC(=O)Nc3ccccc3Cl)c2=O)c1`, 1.58% (inactive); that for `Cc1ccc(C=O)cc1Cl`, -0.475% (inactive).

Consider `CCOc1ccc(NC(=O)c2cnn(-c3ccccc3)c2-n2cccc2)cc1`, for which the activation was -0.36% (inactive). Turning to `Cc1ccc(CNC(=O)c2ccccc2CCc2ccccc2)cc1`, the activation was 0.628% (inactive). Consider `Nc1ccc(/C=C/c2ccnc3ccccc23)c([N+](=O)[O-])c1`, for which the activation was 17.6% (inactive). On to `O=C(CSc1ncc(-c2ccccc2)[nH]1)Nc1ccc(F)cc1F`, for which the activation is 2.97% (inactive). As to `COc1ccc(NC(=O)c2sc3nc(C)nc(N4CCN(c5ccccn5)CC4)c3c2C)c(OC)c1`, the activation is 105% (active).

For `Oc1ccc(Cl)cc1C1C=C(c2ccc3c(c2)OCO3)NC(c2c(F)cccc2Cl)N1` (stereo not given), the activation is 0.805% (inactive). For `CCCc1cc(=O)n2[nH]c(NCc3ccc(CC)cc3)nc2n1`, the activation was -0.211% (inactive). In the case of `COC(=O)C1=C(C(=O)OC)[C@@H]2N(Cc3ccccc3)c3ccccc3[C@@]23C[C@@H](C(=O)OC)N(S(=O)(=O)c2ccc(C(F)(F)F)cc2)C3=N1`, the activation is -0.417% (inactive). The result for `CCOC(=O)CNC(=O)c1cc2c(=O)n3cccc(C)c3nc2s1` reads 0.461% (inactive); that for `O=C1C[C@H]2C=CCc3cccc(c32)CN1Cc1ccccc1`, -0.974% (inactive); that for `Cc1[nH]c2ccccc2c1C(=O)C(=O)N(C)c1ccccc1`, -0.513% (inactive). On to `CN(C)c1ccc(/C=C/c2sc3ccccc3[n+]2CCCCBr)cc1`, for which the activation was 6.96% (inactive). As to `COc1cc(OC)c(/C=C/c2ccnc3ccccc23)c(OC)c1`, the activation was -0.602% (inactive). Turning to `Nc1nc(N)c(N=O)c(N)n1`, the activation was -0.147% (inactive). The result for `CC1CC(C)CN(c2oc(-c3ccc(OCc4ccc(Cl)cc4)cc3)nc2C#N)C1` (stereo not given) reads -0.254% (inactive); that for `CCOc1n[nH]c(-c2ccccc2)n1`, 0% (inactive); that for `CCc1ccc(C2CC(=O)c3c([nH]c(C(=O)OCc4ccc(C)cc4)c3C)C2)cc1` (stereo not given), 1.69% (inactive). For `CCOC(=O)CC1C(=O)NCCN1c1nc2c(C)cccn2c(=O)c1/C=C1\SC(=S)N(C(C)CC)C1=O` (stereo not given), the activation was 71% (active). Regarding `COc1cccc(C(=O)c2sc3nc(-c4ccccc4)cc(C(F)(F)F)c3c2N)c1`, the activation is 98.2% (active). For `Cc1ccc(CCNC(=O)Cn2c(-c3cccs3)cc3cc(F)ccc32)cc1`, the activation is -0.443% (inactive). For `O=C(CSc1nccn1Cc1ccc(Cl)cc1)NCc1ccccc1`, the activation is -1.21% (inactive). The same measure for `COc1cc2nc(N3CCCN(C)CC3)nc(NC3CC3)c2cc1OC`: -0.539% (inactive); for `COc1ccc(Cl)cc1NC(=O)c1sc2nc3c(cc2c1N)CN(C)CC3`: 1.12% (inactive). Turning to `CCCCCCCNc1ccc(/C=C/c2ccnc3ccccc23)cc1`, the activation was 6.43% (inactive). The result for `COc1ccc(C(=O)NCC(c2ccc(N(C)C)cc2)N2CCc3ccccc32)c(OC)c1` (stereo not given) reads -0.0968% (inactive); that for `COc1ccc(CN(Cc2ccccc2)C(=O)c2ccc(O)cc2)cc1COc1ccc(NC(C)=O)cc1`, 1.13% (inactive).

Turning to `COc1ccc(CCNc2nc(-c3ccc(Cl)cc3)cc(C(F)(F)F)n2)cc1OC`, the activation is -0.222% (inactive).

In the case of `COc1ccc(-c2cc(C(=O)Nc3sc4c(c3C(N)=O)CCCC4)no2)cc1`, the activation is 0.03% (inactive). Turning to `CC(C)(C)n1ncc2c(=O)n(Cc3ccc(C(=O)c4ccccc4)cc3)cnc21`, the activation is 2.07% (inactive). The same measure for `CN(C(=N)N)c1ccc(/C=C2\C=Cc3ccccc32)cc1`: -0.285% (inactive); for `CCOCCCNC(=O)c1ccc2nc(CCc3ccccc3)oc2c1`: 2.82% (inactive). Turning to `CC(C)(C)c1ccc(C(=O)C[N+]2(C)CCCc3ccccc32)cc1` (stereo not given), the activation was -0.62% (inactive). On to `Nc1c(C(=O)c2cccs2)sc2nsc(SCCN3CCCCC3)c12`, for which the activation is 56.3% (active). Consider `COc1ccccc1N1CCN(c2ncnc3onc(-c4ccc(F)cc4)c23)CC1`, for which the activation was 0.772% (inactive). For `CN(CC(=O)Nc1ccc(C(N)=O)cc1)S(=O)(=O)c1ccc2c(c1)OCCO2`, the activation was 0.311% (inactive). As to `CCC(=O)Nc1ccc(C)cc1-c1nc2ccccc2n(Cc2ccccc2)c1=O`, the activation was 0.405% (inactive). Regarding `CN(C)c1ccc(/C=C/c2sc3ccccc3[n+]2C)cc1`, the activation is -0.317% (inactive). Take `COc1cc2nc(N3CCCN(C)CC3)nc(NC(C)C)c2cc1OC`: the activation was -0.755% (inactive). The result for `O=C(C[n+]1ccncc1)c1ccc2c(c1)CCCC2` reads -0.708% (inactive).

With `CCC(C(=O)Nc1cccc(Cl)c1C)n1nc(-c2ccc(C)cc2)ccc1=O` (stereo not given), the activation was 3.09% (inactive).

For `Cc1cccc(-n2ncc(C(=O)N3CCN(c4ccc(Cl)cc4)CC3)c2C2CCN(C(=O)OC(C)(C)C)CC2)c1`, the activation was 51.3% (active). For `ClC/C=C/C[n+]1ccccc1Cl`, the activation is 0.254% (inactive). With `Cc1cccc(-c2nnc(SC(C)C(=O)Nc3ccccc3)n2C)c1` (stereo not given), the activation is -0.995% (inactive).

On to `CCC(=O)N1CCc2cc(Br)cc(S(=O)(=O)CCC(=O)NCCc3ccc(OC)c(OC)c3)c21`, for which the activation was -0.301% (inactive).

For the compound `COCC(C)NS(=O)(=O)c1ccc(N2CCCCS2(=O)=O)cc1` (stereo not given), the activation is -0.459% (inactive).

With `COCCn1c(N)c(NCc2ccccc2)c(=O)[nH]c1=O`, the activation was 1.47% (inactive). Consider `COc1ccc(S(=O)(=O)c2c(Nc3cccc(Cl)c3)sc(C(=O)c3ccccc3)c2N)cc1`, for which the activation is 14.6% (inactive).

Consider `O=C(Nc1ccc2nc(SCC(=O)N3CCCc4ccccc43)sc2c1)c1ccc(Cl)cc1`, for which the activation was 1.16% (inactive).

Turning to `CN(C(=O)CN(CCO)CC(=O)N(C)C(C)(C)Cc1ccccc1)C(C)(C)Cc1ccccc1`, the activation was 51.2% (active). With `O=C1COc2ccc(-c3csc(-c4ccc(Cl)cc4)n3)cc2N1`, the activation is -0.602% (inactive).

For `C(=Nc1ccc(/C=C/c2ccnc3ccccc23)cc1)Nc1ccc(/C=C/c2ccnc3ccccc23)cc1`, the activation was 8.34% (inactive). On to `CCOC(=O)c1c(NC(=O)c2ccc(S(=O)(=O)N3CCCC(C)C3)cc2)sc2c1CCN(C(C)C)C2` (stereo not given), for which the activation is 0.257% (inactive). As to `Cc1ccc(Cl)cc1N(C)C(=O)C1CCCN(c2ncnc3onc(-c4ccc(F)cc4)c23)C1` (stereo not given), the activation was 0.938% (inactive).

With `Cc1cccc(-n2ncc(C(=O)N3CCc4ccccc4C3)c2C2CCN(C(=O)OC(C)(C)C)CC2)c1`, the activation was 0.364% (inactive).

Regarding `CS(=O)c1ccc(/C=C2\C=Cc3ccccc32)cc1` (stereo not given), the activation is -0.666% (inactive). Turning to `CCN(CC)CCCC(C)Nc1ccnc2cc(Cl)ccc12` (stereo not given), the activation is 0.571% (inactive).

In the case of `Cc1csc(NCC(=O)c2c[nH]c3ccccc23)n1`, the activation was -0.545% (inactive).

For `COc1ccc(OC)c(NC(=O)CSC2=Nc3ccccc3C3=NC(CC(=O)NCc4ccc(F)cc4)C(=O)N23)c1` (stereo not given), the activation is 2.38% (inactive).
